Compound activity (PubChem)
In the library only some 2.1% were active in any assay of this set; here they are far more common.
aSyn UTR inh: MLPCN primary screen, SNCA 5' untranslated region; inhibition, % (tested at 7.5 µM); alpha-synuclein 5'UTR reporter, inhibitor activity; hit rate 0.82% among 300,000; in the data active = inhibition above about 60%;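 also: H4 neuroglioblastoma cells stably carrying SNCA 5'UTR luciferase fusion; 0% = DMSO wells and 100% = positive control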
APP 5UTR inh: APP translation inhibition. inhibition, % at 2 µM. SH-SY5Y APP 5'UTR-luciferase reporter, luminescence. hit rate 0.82% among 190,000;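 active = inhibition above a set limit, derived from the sample mean plus 3 SD, cut at about 45% in these data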
BaF3 tox: reduces parental Ba/F3 cell viability, JAK2V617F counter-screen; hit rate 1.1% among 220,000; CellTiter-Glo ATP luminescence; inhibition, % at 5.6 µM; AID 1486;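 active = inhibition above a per-campaign cutoff, the mean inhibition of all tested compounds plus 3 SD, cut at about 27% in these data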;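 also: 0% = DMSO wells and 100% = JAK Inhibitor I control wells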
KLF5 inh: inhibitors of KLF5 expression; AID 1700; inhibition, % at 5 µM; DLD-1 KLF5 promoter-luciferase reporter, luminescence; hit rate 0.23% among 290,000;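 active = inhibition above a per-plate limit of that plate's mean compound inhibition plus 3 SD, cut at about 60% in these data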;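 also: 0% = DMSO wells and 100% = LY294002 at 200 µM; higher means less KLF5 promoter-driven luciferase light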
Ba/F3 V617F tox: lowers viability of Ba/F3 cells expressing EpoR and JAK2V617F | ATP luminescence | inhibition, % at 5.6 µM | hit rate 1.1% among 220,000;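 active = inhibition above the campaign mean plus 3 SD over all tested compounds, cut at about 24% in these data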;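 also: cytokine-independent growth of Ba/F3 cells driven by EpoR plus mutant JAK2; 0% = DMSO-treated cells and 100% = JAK inhibitor I control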
IEC-6 tox: kills IEC-6 intestinal cells in KLF5 counter-screen; hit rate 0.78% among 290,000; IEC-6 cytotoxicity, luminescence viability; inhibition, % at 5 µM;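 also: 0% = plate median of test compound wells and 100% = cytotoxic reference compound wells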
IEC-6 tox confirm: confirmation of cytotoxic compounds in rat IEC-6 intestinal epithelial cells; shares compounds with IEC-6 tox; IEC-6 rat intestinal epithelial viability, luminescence; inhibition, % at 5 µM; hit rate 63% among 1,900; AID 1907;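 also: 0% = vehicle and 100% = reference cytotoxic drug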
* = called active by the depositor. Rule as the data show it, unless noted: active = inhibition above about 22%; inactive = the rest.

`COc1ccccc1N1C(N)=NC(N)=NC12CCCCC2` gave aSyn UTR inh 18, KLF5 inh -7 and IEC-6 tox 0.
O=C(NC1CC(=O)N(c2cccc(F)c2)C1)N1CCN(C(=O)c2ccco2)CC1 (stereo unspecified) was read as aSyn UTR inh 9.
For CCOC(=O)c1[nH]c(C)c(C(=O)Nc2ccccc2F)c1C the results were aSyn UTR inh -54, APP 5UTR inh 62*, BaF3 tox 62*, KLF5 inh 5, Ba/F3 V617F tox 68*, IEC-6 tox 47* and IEC-6 tox confirm 46*.
Screening Cc1ccc(C(=O)CSC2=C(C#N)C(c3ccco3)C3=C(CCCC3=O)N2)cc1 (stereo unspecified) returned aSyn UTR inh 38, APP 5UTR inh 46*, BaF3 tox 4, KLF5 inh 4, Ba/F3 V617F tox 1, IEC-6 tox 45* and IEC-6 tox confirm 52*.
COc1ccc(-n2cc(-c3ccc(C)cc3)[n+]3c2SCC3)cc1 was read as aSyn UTR inh -23, APP 5UTR inh -2, BaF3 tox 71*, KLF5 inh 0, Ba/F3 V617F tox 94*, IEC-6 tox 27* and IEC-6 tox confirm 21.
NC(=O)CCCn1c(C(=O)c2cc(Cl)c(N)c(Cl)c2)c2ccc(C(F)(F)F)cc2[n+]1[O-] was read as aSyn UTR inh -8.
`C/C(=N\NC(=O)c1nnn(-c2nonc2N)c1C(C)C)c1ccc2ccccc2c1` gave aSyn UTR inh -3, KLF5 inh 0 and IEC-6 tox 6.
For Cc1cccc(C)c1NC(=O)c1nc(S(=O)(=O)Cc2ccccc2)ncc1Cl the results were aSyn UTR inh 19, KLF5 inh 18, IEC-6 tox 38* and IEC-6 tox confirm 15.
For CCc1ccc(S(=O)(=O)Nc2cc(SCC(=O)O)c(O)c3ccccc23)cc1 the results were aSyn UTR inh -13, APP 5UTR inh 6, BaF3 tox 6, KLF5 inh -4, Ba/F3 V617F tox -2 and IEC-6 tox 5.
O=C(COc1ccccc1-c1ccccc1)NN=C1CCCC1 was read as aSyn UTR inh 29, APP 5UTR inh 82*, BaF3 tox 6, KLF5 inh 31, Ba/F3 V617F tox 3, IEC-6 tox 53* and IEC-6 tox confirm -8.
CC(=O)NCC(=O)N1CCCC(C(=O)c2ccc(Oc3ccccc3)cc2)C1 (stereo unspecified) was read as aSyn UTR inh -1, APP 5UTR inh -8, BaF3 tox 0, KLF5 inh -26, Ba/F3 V617F tox -4 and IEC-6 tox 9.
`CCOC(=O)c1c[nH][nH]c1=O` gave aSyn UTR inh 4, BaF3 tox 3, KLF5 inh -13, Ba/F3 V617F tox -3 and IEC-6 tox -2.
For CC(C)=CCc1cc(-c2oc3cc(O)cc(O)c3c(=O)c2O)ccc1O the results were aSyn UTR inh -43.
`CCOC(=O)c1c(-c2ccc(C)cc2)csc1NC(=O)c1cc2ccccc2oc1=O` gave aSyn UTR inh -30.
COc1cccc(N2CCN(C(=O)Cn3c(=O)oc4ccccc43)CC2)c1 was read as aSyn UTR inh -6, KLF5 inh 4 and IEC-6 tox 1.
Screening CCC(CC)COC(=O)C1=C(C)NC(=O)NC1c1ccc2c(c1)OCO2 (stereo unspecified) returned aSyn UTR inh 21, KLF5 inh -30 and IEC-6 tox -8.
O=C(N/N=C/c1ccccc1)c1c(O)c2ccccc2[nH]c1=O was read as aSyn UTR inh -26, APP 5UTR inh -67, BaF3 tox 1, KLF5 inh -19, Ba/F3 V617F tox -2 and IEC-6 tox -2.
Screening CCOc1ccc(NC(=O)c2cccc3ccccc23)cc1 returned aSyn UTR inh -318, KLF5 inh -17, IEC-6 tox 22* and IEC-6 tox confirm 14.
COc1ccc2c(c1)C(=O)C(=O)N2CC1COc2ccccc2O1 (stereo unspecified) was read as aSyn UTR inh -23, KLF5 inh 12, IEC-6 tox 83* and IEC-6 tox confirm 9.
For COc1ccc(C(=O)Nc2cccc3c2CCCC3)cc1 the results were aSyn UTR inh -132, KLF5 inh -9, IEC-6 tox 24* and IEC-6 tox confirm 22.
Cc1ccc(Nc2nc(N/N=C\c3ccc4c(c3)OCO4)nc(N3CCOCC3)n2)cc1 was read as aSyn UTR inh -30, APP 5UTR inh 16, BaF3 tox 15, KLF5 inh -49, Ba/F3 V617F tox 2, IEC-6 tox 49* and IEC-6 tox confirm 67*.
`C=CCN(CC=C)S(=O)(=O)c1ccc2nc(NC(=O)C(C)C)sc2c1` gave APP 5UTR inh 44, BaF3 tox 76*, KLF5 inh 40, Ba/F3 V617F tox 64*, IEC-6 tox 54* and IEC-6 tox confirm 47*.
`Cc1cccc(NC(=O)CSc2nc3ccccc3nc2N2CCCC2)c1` gave aSyn UTR inh 34, KLF5 inh -10, IEC-6 tox 32* and IEC-6 tox confirm 5.
`CCCN1C(=O)C(O)(c2c(C)[nH]c3ccccc23)c2ccccc21` (stereo unspecified) gave aSyn UTR inh 8, BaF3 tox -3, KLF5 inh 7, Ba/F3 V617F tox -4 and IEC-6 tox 1.
`O=C(CN(C(=O)c1csnn1)c1ccc(Cl)cc1)NCCc1ccccc1` gave aSyn UTR inh 0, KLF5 inh -29 and IEC-6 tox -4.
O=C(O)c1ccccc1Oc1ccc(Oc2ccccc2)cc1 was read as aSyn UTR inh 1, KLF5 inh 3 and IEC-6 tox 1.
`COc1cc(NC(=O)c2ccc([N+](=O)[O-])o2)ccc1NC(=O)c1ccco1` gave aSyn UTR inh 11, KLF5 inh -15, IEC-6 tox 100* and IEC-6 tox confirm 20.
`Nc1nc(NCCCN2CCOCC2)nc(NCc2ccccc2)c1[N+](=O)[O-]` gave aSyn UTR inh 40, BaF3 tox -2, KLF5 inh -6, Ba/F3 V617F tox 4 and IEC-6 tox 2.
`O=C(NNC(=O)c1ccc(O)cc1O)c1ccc(-c2ccccc2)cc1` gave aSyn UTR inh -5, KLF5 inh -5, IEC-6 tox 24* and IEC-6 tox confirm 1.
Screening Cc1cccc(Cc2cnc(NC(=O)c3ccc(C)o3)s2)c1 returned aSyn UTR inh 16, APP 5UTR inh -76, BaF3 tox 76*, KLF5 inh -99, Ba/F3 V617F tox 71*, IEC-6 tox 59* and IEC-6 tox confirm 39*.
